Test results taken from PubChem BioAssay (NCATS).
Results filed as inconclusive are left out. Unmarked numbers belong to inactive results. The source made the active and inactive calls. Calls follow the shape of the dose curve; as a rule, active = well fitted inhibition curve with a large enough effect; inconclusive = small, poorly fitted or top-dose-only effect; inactive = flat fitted curve, though single readings scatter. *1 amine or outer side, *2 acyl side, *3 side chain or, on linkers, in order; H or OH if unused. Where a SMILES comes first, the peptide text is derived from it. [ ]: non-standard residue; d: D form. X13 = O=C(C(CC(O)CO)O[*:1])[*:2]; NMeV = CN[CH](C(=O)O)C(C)C; NMeA = CN[CH](C)C(=O)O; βAla = NCCC(=O)O

test system: CRL-7250; assay: Cytotoxic Profiling of Annotated Libraries Using Quantitative High-Throughput Screening (AID 1296008); conditions: Five cell lines viability, CellTiter-Glo ATP luminescence, 48-72 h; max response: hits give low values; also: nearly all actives have a fitted effect of over 60% in size
Summary of the method: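 Compounds were pin-transferred onto cells and incubated 48 or 72 hr at 37 degree Celsius, 95% humidity. CellTiter-Glo was added, plates sat 10 min at room temperature, then ATP-coupled luminescence was imaged as the viability read-out.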
% is scaled to controls: 0 for no effect and ±100 for the full control effect.

SMILES | max response | outcome
CC(=O)O[C@@H]1[C@H](O[C@@H]2O[C@H](CO)[C@@H](O)[C@H](O)[C@H]2O)[C@@H](O[C@@H]2O[C@@H](C)[C@H](O)[C@@H](O[C@@H]3O[C@H](CO)[C@@H](O)[C@H](O)[C@H]3O)[C@H]2O)[C@H](OC(=O)[C@]23CCC(C)(C)C[C@H]2C2=CCC4[C@@]5(C)C[C@H](O)[C@H](O[C@@H]6O[C@H](C(=O)O)[C@@H](O)[C@H](O)[C@H]6O)[C@@](C)(C(=O)O)C5CC[C@@]4(C)[C@]2(C)CC3)O[C@@H]1C (some centres undefined) | -5.6% | –
CC(=O)OCC1OC(O[C@H]2CC[C@@]3(C)C(CC[C@]4(C)C3CC=C3[C@@H]5CC(C)(C)CC[C@]5(C(=O)O)CC[C@]34C)[C@]2(C)CO)C(O)C(O)C1OC1OC(C)C(O)C(OC2OCC(O)C(O)C2O)C1O (some centres undefined) | – | inactive
CC1=C[C@@H]2[C@H]3[C@@H]4O[C@@](C)(CC[C@H]4O)[C@H]3CC(=O)[C@]23C(=O)N[C@@H](CC(C)C)[C@@H]3[C@@H]1C | – | inactive
COc1cccc(CN(C(=O)CC(C)(C)C)C2CC(C(=O)N3CCNCC3)N(Cc3ccc4c(c3)OCO4)C2)c1 (centres undefined) | -4.46% | –
C/C=C/C=C/C(O)=C1/C(=O)[C@]2(C)C3/C(=C(O)/C=C/C=C/C)C(=O)C4(C)C1[C@]1(C)O[C@@]4(O)[C@@]3(C)O[C@@]12O | – | inactive
OC[C@H]1O[C@@H](OCCc2ccccc2)[C@H](O)[C@@H](O)[C@@H]1O | -3.7% | –
CCC(C)C(N)C(=O)NCCN1CCOCC1 (centres undefined) | -0.617% | –
CC1CC2(O)OC(=O)C3=C2C(CCC3)[C@@]12C[C@@H](c1ccoc1)OC2=O (some centres undefined) | 0.272% | –
Cc1nc2ccccc2c(-c2ccc3c4c(ccnc24)CCO3)c1[C@H](OC(C)(C)C)C(=O)O | -8% | –
NC[C@H]1CCC[C@@H](CNC(=O)[C@@H](Cc2c[nH]c3ccccc23)NC(=O)N2CCC3(C=Cc4ccccc43)CC2)C1 | 0.396% | –
CCC(C)/C=C(C)/C=C/C1=CC2=C(Cl)C(=O)C(C)(OC(C)=O)C(=O)C2=CN1C(CCC(=O)O)C(=O)O (centres undefined) | -2.2% | –
CC(C)C1NC(=O)C2CCCN2C1=O (centres undefined) | – | inactive
C=CC1(C)CC2CCC3C(C)(C(=O)O)CCCC3(C)C2=CC1=O (centres undefined) | – | inactive
CC(C)C1(O)C=C2C(=O)CC3C(C)(C(=O)O)CCCC3(C)C2CC1 (centres undefined) | 3.97% | –
COc1cccc(C)c1C(=O)O[C@@H]1C[C@H](O[C@H]2[C@H](O)C[C@H](O[C@@H]3CCC[C@H]4[C@H]3C=C[C@@H]3CCCC/C=C/[C@H]5C=C(C(=O)O)[C@@H](C)C[C@@]56OC(=O)C(=C6O)OC(=O)[C@@]34C)O[C@@H]2C)O[C@H](C)[C@H]1O | -2.06% | –
C=C(C(=O)OC)[C@]12O[C@@](C)(CC[C@@]3(O)/C(=C\C)C(=O)O[C@]3(C)C[C@@H]1OC(=O)C(CO)CN1CCCC1C(=O)O)CC2=O (some centres undefined) | – | inactive
COC(=O)C1=CO[C@@H](O[C@@H]2O[C@H](CO)[C@@H](O)[C@H](O)[C@H]2O)[C@@H]2[C@@H](CO)[C@@H](O)C(O)[C@H]12 (some centres undefined) | – | inactive
O=C(O)c1cc(O[C@@H]2O[C@H](CO)[C@@H](O)[C@H](O)[C@H]2O)ccc1O | -1.11% | –
C=C(CC/C=C(\C)C(=O)O)C1(O)CC=C(C)CC1 (centres undefined) | 2.5% | –
CC(C)=CCc1cc(O[C@@H]2O[C@H](CO[C@@H]3OC[C@](O)(CO)[C@H]3O)[C@@H](O)[C@H](O)[C@H]2O)ccc1O | -4.68% | –

SMILES | max response | outcome
C=C1CCC2C(C)(C)CCC[C@]2(C)[C@H]1CC/C(C)=C/C(=O)O (some centres undefined) | – | inactive
CCC(C)C1NC(=O)C2CCCN2C(=O)C(CC(O)CO)OC(=O)CCNC(=O)C(C)N(C)C(=O)C(C(C)C)N(C)C1=O (centres undefined) (cyclo([X13]PI[NMeV][NMeA][βAla]); configuration not given here) | -8.24% | –
Cc1cc(-c2nncc3c(C(C)(C)C)c(OCc4ncnn4C)nn23)no1 | – | inactive
C[C@@H]1O[C@@H](O[C@@H]2\C=C/C=C\C=C/C=C\C[C@H](C)OC(=O)/C=C\[C@H]3O[C@@H]3C[C@H](O)C[C@]3(O)C[C@@H](O)[C@@H](C(=O)O)[C@H](C2)O3)[C@H](O)[C@H](N)[C@@H]1O | 3.44% | –
CC(=O)c1ccc(O[C@@H]2OC[C@@H](O)[C@H](O)[C@H]2O[C@]2(CO)O[C@H](CO)[C@@H](O)[C@@H]2O)c(O)c1 | – | inactive
C=C1CC[C@@H]2[C@@](C)(CO[C@@H]3O[C@H](CO)[C@@H](O)[C@H](O)[C@H]3O)[C@H](O)CC[C@@]2(C)[C@@H]1CC/C(C)=C/CO[C@@H]1O[C@H](CO)[C@@H](O)[C@H](O)[C@H]1O | – | inactive
OC[C@@]1(O)CO[C@@H](OC[C@H]2O[C@@H](Oc3ccccc3)[C@H](O)[C@@H](O)[C@@H]2O)[C@@H]1O | – | inactive
NC1(c2ccc(NC(=O)c3ccnc(-c4cc(C(=O)O)ccn4)c3)cc2)CC1 | – | inactive
OC[C@@]1(O)CO[C@@H](OC[C@H]2O[C@@H](OCc3ccccc3)[C@H](O)[C@@H](O)[C@@H]2O)[C@@H]1O | 1.98% | –
CC1(C)CC2C(O)C3=C(CC(C)(O)C2C1)C(=O)OC3 (centres undefined) | – | inactive
COc1c2c(c(C)c3c1C(=O)OC3)OC1(C)CC(O)C34OC(O)(CCC3(C)C1C2)OC4(C)C (centres undefined) | – | inactive
COc1cc(C2OCC3(O)C(c4ccc(O[C@@H]5O[C@H](CO)[C@@H](O)[C@H](O)[C@H]5O)c(OC)c4)OCC23O)ccc1O (some centres undefined) | – | inactive
CC1=CC2=C(C)C(=O)[C@](C)(O)[C@H](O)C2=CO1 | -8.59% | –
C[C@]12CCC[C@](C)(C(=O)O)C1[C@@H](O)[C@@H](O)C13CC(CCC12)C(CO)(O[C@@H]1O[C@H](CO)[C@@H](O)[C@H](O)[C@H]1O)C3 (some centres undefined) | 4.72% | –
C=C1CCC2C(C)(C(=O)O)CCCC2(C)C1CC/C(C)=C\CO (centres undefined) | -2.2% | –
C=CC(C)(O)C1CC2C3(C)CCCC(C)(C)C3C(O)C(O)C2(C)O1 (centres undefined) | -10.8% | –
CC(C)(O)C1CCC2(C)CCCC(C)(O)C2C1 (centres undefined) | -27.4% | –
CC(=O)O[C@H]1C[C@@]2(C)[C@@H](CC[C@H]3[C@@]4(C)C=CC(=O)[C@@H](C)[C@@H]4[C@H](OC(C)=O)C(=O)[C@@]32C)/C1=C(\CCC=C(C)C)C(=O)O | 4.49% | –
COC(=O)C(Cc1ccccc1)NC(=O)c1ccccc1 (centres undefined) | -7.59% | –
